The source of these data is PubChem BioAssay AID504466 (National Center for Advancing Translational Sciences (NCATS), 2011).

About 4,200 (1.3%) of roughly 330,000 compounds were called active. Not shown: some 6% with an inconclusive outcome. The call rests on the fitted dose curve; in most records, active means well fitted activation curve with a large enough effect; inconclusive means small, poorly fitted or top-dose-only effect; inactive means no such curve, though single readings can be large or run the other way. Only a selection was taken, and actives are over-represented in it overall.
Potency means the concentration at half of the fitted maximal effect.

A short description of this test: qHTS screen for small molecules that induce genotoxicity in human embryonic kidney (HEK293T) cells expressing luciferase-tagged ELG1. Further: nearly all actives have a fitted effect of over 60% in size. On activity change, positive = activation: % of control where 0% means no effect. As to conditions: HEK293T ELG1-luciferase reporter, luminescence, 16 h; series mostly up to 46 µM; activity change, positive = activation: at the top concentration. The essentials:
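Reporter readout depends on ELG1 protein level, which increases with genetic stress. After 16 hr compound exposure at 37 °C, luciferase activity was quantified using ONE-Glo.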
For orientation: qHTS replaces the single test concentration by a dilution series.
Take `CCc1c(C)sc(NC(=O)c2cccs2)c1C(N)=O`: the Potency was 18.4 µM (active).
Regarding `CC(CNC(=O)Cn1cnc2c(OCc3ccccc3)ncnc21)c1ccccc1` (configuration not stated), the “activity change, positive = activation” value was 1.33% (inactive).
With `O=C(/C=C/c1ccc2c(c1)OCO2)NCc1cn2cc(Cl)ccc2n1`, the “activity change, positive = activation” value is 1.4% (inactive).
For the compound `Cc1ccc2cc3cc(C(=O)N4CCCCCC4)oc3nc2c1`, the Potency was 0.731 µM (active).
As for `N#Cc1cc([N+](=O)[O-])ccc1NC(=O)COC(=O)c1cnccn1`, the “activity change, positive = activation” value was -4.95% (inactive).
With `CCn1c(SCC(=O)Nc2ccc3c(c2)OCCO3)nnc1C(C)C`, the “activity change, positive = activation” value is 0.0765% (inactive).
On the same count and under the same terms, the value for `CC(=O)C(CC(=O)N1CCCC1)C(=O)Nc1ccc(Cl)cc1` (configuration not stated) was 2.38% (inactive).
Take `COc1ccccc1OCCCC(=O)Nc1ccc2c(c1)OCCO2`: the “activity change, positive = activation” value is 4.27% (inactive).
On to `Fc1ccc2nc(N3CCCCC3)sc2c1`, for which the Potency is 7.31 µM (active).
With `Cc1nc(NC(=O)c2ccc3c(c2)OCCO3)ccc1Br`, the “activity change, positive = activation” value was 14.1% (inactive).
Regarding `O=C(Nc1nc2ccccc2s1)c1ccc2c(c1)OCO2`, the Potency is 0.58 µM (active).
For `Cc1ccc(S(=O)(=O)Nc2ccc3c(c2)C(=O)N([C@H](C)CO)C[C@@H](C)[C@@H](CN(C)C(=O)Nc2cccc4ccccc24)O3)cc1`, the “activity change, positive = activation” value is -1.85% (inactive).
Same read-out and setting: the value for `COc1cccc(CC(=O)OCC(=O)NCc2ccc3c(c2)OCO3)c1` was 0.92% (inactive); that for `C=CCC[C@H](Cc1ccc(F)cc1)C(=O)OC[C@@H](NC(=O)[C@@H](CC=C)CC(=O)N[C@H](CO)Cc1ccccc1)C(C)(C)C` was -8.04% (inactive).
Still for that read-out and setting: the value for `Cc1c(C(=O)Nc2cccc(S(=O)(=O)N3CCOCC3)c2)oc2ccccc12` was -4.37% (inactive); that for `CSc1ccccc1NC(=O)c1cc(Cl)sc1Cl` was -0.581% (inactive).
For the compound `Cc1cc(NC(=O)COC(=O)/C=C/c2ccc(C)o2)no1`, the “activity change, positive = activation” value was -0.158% (inactive).
On the same count and under the same terms, the value for `COc1ccc(NS(=O)(=O)c2ccc(C(=O)Nc3c(C)n(C)n(-c4ccccc4)c3=O)cc2)cc1` was 1.95% (inactive); that for `CC(=NNC(=O)c1ccc2nc[nH]c2c1)c1ccc(Br)cc1` was 2.04% (inactive).
The same measure, in the same setting: under `Cc1cc([N+](=O)[O-])ccc1NC(=O)C1CCCO1` (configuration not stated) stands -1.87% (inactive); under `COc1ccc(S(=O)(=O)N(C)C[C@H]2Oc3ccc(NS(=O)(=O)c4cccs4)cc3CC(=O)N([C@H](C)CO)C[C@H]2C)cc1`, 3.98% (inactive); under `O=C(COc1ccc(Br)cc1F)NCC1(N2CCCCC2)CCCCC1`, 0.0074% (inactive).
As to `Cc1cccc(OCC(=O)OCC(=O)Nc2ccc(Cl)cn2)c1`, the “activity change, positive = activation” value was -1.42% (inactive).
On the same count and under the same terms, the value for `CN(c1ccccc1)S(=O)(=O)c1ccc(C(=O)NCCc2ccccc2)cc1` was 13.5% (inactive); that for `O=C(COC(=O)c1cccnc1Cl)NC(=O)NC1CCCCC1` was 3.37% (inactive).
As to `COc1cccc(-n2c(=S)[nH]c3c(oc4ccccc43)c2=O)c1`, the “activity change, positive = activation” value is 11.3% (inactive).
For the compound `CCCCCCSc1ccc([C@@H]2[C@H]3C(=O)N(CC)C(=O)[C@H]3[C@]3(C(=O)OC)CCCCN23)cc1`, the “activity change, positive = activation” value was 1.28% (inactive).
Same read-out and setting: under `CC(C)C(NC(=O)c1c(F)cccc1F)C(=O)NNC(=O)c1ccccc1` (configuration not stated) stands 3.05% (inactive).
Still for that read-out and setting: under `CCN1C[C@@H]2[C@@H]3C(=O)N(Cc4ccccc4)C(=O)[C@@H]3[C@](Cc3ccccc3)(C(=O)OC)N2C1=NC1CCCCC1` stands -3.08% (inactive).
As for `CC(=O)c1sc(N/N=C\c2ccc(C)cc2)nc1C`, the Potency is 18.4 µM (active).
Turning to `CC(=O)Nc1ccc(Nc2c3ccccc3nc3ccccc23)cc1`, the Potency was 13 µM (active).
`COc1ccc(C(=O)C(C)OC(=O)c2cccc(S(=O)(=O)Nc3c(C)n(C)n(-c4ccccc4)c3=O)c2)cc1` (configuration not stated): the “activity change, positive = activation” value was 1.17% (inactive).
On to `Cc1cc(=O)oc2cc(OCC3CC(c4ccccc4Cl)=NO3)ccc12` (configuration not stated), for which the Potency was 7.94 µM (active).
As for `C[C@@H](CN1CCC[C@H]1CN1C(N)=NC[C@@H]1Cc1ccccc1)N1C[C@@H](Cc2ccccc2)N(CCCC2CCCC2)C1=N`, the “activity change, positive = activation” value is 0.226% (inactive).
On the same count and under the same terms, under `CC(C)CC1NC(=O)c2cc(Cl)ccc2-n2c1nc1ccccc1c2=O` (configuration not stated) stands 0.392% (inactive).
In the case of `COc1ccc(S(=O)(=O)N(C)C[C@H]2Oc3c(NC(=O)Nc4ccc5c(c4)OCO5)cccc3C(=O)N([C@H](C)CO)C[C@@H]2C)cc1`, the “activity change, positive = activation” value was -8.42% (inactive).
The same measure, in the same setting: under `CC(=O)c1cccc(OCC(=O)OCC(=O)Nc2cc(S(=O)(=O)N3CCCCC3)ccc2C)c1` stands 2.46% (inactive); under `CSCC[C@H](NC(=O)OC(C)(C)C)C(=O)N/N=C/c1cc2ccc(C)cc2nc1Cl`, 0.217% (inactive).
For `CCn1c(SCc2ccccc2)nc2c(c1=O)SCC2`, the “activity change, positive = activation” value was 4.43% (inactive).
Same read-out and setting: under `Cc1cc(NC(=O)c2ccco2)c(=O)n(Cc2c(F)cccc2Cl)c1` stands -18.3% (inactive).
With `COc1ccc2nc(SCc3ccccc3)nc(C)c2c1`, the Potency is 3.66 µM (active).
For the compound `CCOc1ccccc1-c1cc(C(=O)N2CCOCC2)c2ccccc2n1`, the “activity change, positive = activation” value is -7.76% (inactive).
Take `COc1cc(C)ccc1OCC(=O)OCC(=O)c1ccc[nH]1`: the “activity change, positive = activation” value is 3.48% (inactive).
Turning to `COc1ccc2nc3n(c(=O)c2c1)-c1ccc(Cl)cc1C(=O)NC3Cc1ccccc1` (configuration not stated), the “activity change, positive = activation” value is 1.76% (inactive).
Consider `COc1ccc(-c2sc3ccc(OC)cc3c2C#Cc2ccccn2)cc1`, for which the “activity change, positive = activation” value was -5.99% (inactive).
On the same count and under the same terms, under `Cc1ccc(S(=O)(=O)NCCC(=O)Nc2cccc(S(N)(=O)=O)c2)cc1C` stands -2.2% (inactive); under `COc1ccc(N(Cc2ccccc2)S(=O)(=O)c2cccc(C(=O)O)c2)cc1`, 0.954% (inactive); under `Cc1cccc(-n2ncc(Cl)c(Cl)c2=O)c1`, -13.8% (inactive).
On to `CCc1ccc(NC2Nc3cc(C)nn3S2)cc1` (configuration not stated), for which the Potency is 9.2 µM (active).
Regarding `Cc1ccc(C(=O)Oc2coc(CSc3nnc(NC(=O)c4cccs4)s3)cc2=O)cc1C`, the “activity change, positive = activation” value was -3.29% (inactive).
The same measure, in the same setting: under `COc1cccc(/C=C2\C=C(c3ccc(C)cc3)OC2=O)c1OC(C)=O` stands 5.23% (inactive).
`O=C(NCc1ccco1)c1sc2cccc(F)c2c1Cl`: the Potency was 18.4 µM (active).
